From PubChem
GLP1R cytotox = cytotoxicity in counter-screen for GLP-1R inverse agonists. HEK293 cAMP-luciferase reporter cells, luminescence, 24 h. Potency, µM (highest dose often 38.3 µM), most hits filed as inhibitors. 410,000 tested, 0.13% active. AID 624418;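 further: loss of luciferase light is scored as toxicity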
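To flag toxic compounds, the library was rerun on cells for 24 hr at 37 deg C and 5% CO2. Viability-linked luminescence was captured 12 min after adding luciferase detection reagent.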
GLP1R inv ag = GLP-1 receptor (human) inverse agonism | P43220 | HEK293 GLP-1R CRE-luciferase, luminescence, 24 h; GLP-1R form is constitutively active | Potency, µM (series often up to 38.3 µM), most hits filed as inhibitors | 410,000 tested, 1.6% active | AID 624417; further: nearly all actives have a fitted effect of over 55% in size
Target sequence (P43220 whole entry, looked up): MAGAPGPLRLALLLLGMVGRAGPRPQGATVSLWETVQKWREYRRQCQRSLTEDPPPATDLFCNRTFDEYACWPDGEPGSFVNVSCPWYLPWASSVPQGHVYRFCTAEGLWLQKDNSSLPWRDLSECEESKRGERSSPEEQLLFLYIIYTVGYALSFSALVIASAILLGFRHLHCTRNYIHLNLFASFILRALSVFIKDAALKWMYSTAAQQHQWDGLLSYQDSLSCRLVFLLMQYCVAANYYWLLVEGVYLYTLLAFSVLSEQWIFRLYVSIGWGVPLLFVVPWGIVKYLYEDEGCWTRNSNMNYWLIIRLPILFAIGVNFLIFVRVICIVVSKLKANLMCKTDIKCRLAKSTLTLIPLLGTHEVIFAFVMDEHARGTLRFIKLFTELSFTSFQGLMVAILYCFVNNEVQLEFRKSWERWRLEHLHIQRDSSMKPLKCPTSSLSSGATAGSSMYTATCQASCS
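Constitutively active GLP-1R drives a cAMP-responsive luciferase in stably transfected HEK293 cells; test compounds are added after overnight (12 h) attachment and left 24 hr, and signal loss in luminescence marks inhibition.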
GLP1R ag = GLP-1 receptor (human) agonism | Potency, µM (titrated, usually from 45.6 µM), actives largely listed as activators | 380,000 tested, 0.007% active | P43220 | HEK293 GLP-1R CRE-luciferase, luminescence, 4-6 h; cells express a hypersensitive GLP-1R form
Gal4-VP16 FLuc = Gal4-VP16 reporter inhibition counter-screen | 310,000 tested, 3.5% active | Potency, µM (top dose mostly 53.6 µM), hits mostly inhibitors | Drosophila S2 Gal4-VP16 UAS-luciferase, luminescence, 20 h;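 further: Gal4-VP16 expression switched on by copper sulfate through the metallothionein promoter; nearly all actives have a fitted effect of over 50% in size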
RORg inh = ROR gamma (mouse) transcription inhibition; P51450; Drosophila S2 Gal4-RORgamma UAS-luciferase reporter, 20 h; Potency, µM (highest dose often 53.6 µM), usual class: inhibitors; 310,000 tested, 5.4% active; further: nearly all actives have a fitted effect of over 60% in size
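Luciferase reporter read in Schneider cells carrying Gal4-RORγ (mouse) and UAS-Photinus luciferase; cells given compound 1 h before 700 uM copper sulfate induction, then incubated 20 h at ambient temperature.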
Large screens that a line does not name were inactive. Rows were chosen to be rich in hits. Some 5.9% of all compounds tested hit in one or more screens of this group. The call rests on the fitted dose curve; in most records, active means well fitted curve in the direction sought with a large enough effect; inconclusive means small, poorly fitted or top-dose-only effect, or another doubt; inactive means no such curve, though single readings can be large; an effect the other way counts as inactive or inconclusive.

Cc1ccc(OCC(=O)NC(=S)Nc2ccc(Br)c(C)n2)cc1	RORg inh 2.5µM
O=C(Nc1nnc(-c2ccncc2)o1)c1ccccc1F	Gal4-VP16 FLuc 10µM, RORg inh inconclusive
COc1ccc(NC(=S)N2CCc3ccccc32)cc1OC	Gal4-VP16 FLuc inconclusive, RORg inh 8.9µM
CCOC(=O)c1c(C)oc2c1c(C(c1cccnc1)N1CCCCC1)c(O)c1ccccc12 (stereo not drawn)	RORg inh inconclusive
COC(=O)Cn1cc(/C=N/NC(=O)c2ccc(C#N)cc2F)c2ccccc21	RORg inh 10µM
CCNc1ccc(Br)cc(C(=O)/C=C/c2ccc(Cl)cc2Cl)c1=O	GLP1R inv ag inconclusive, Gal4-VP16 FLuc 13µM, RORg inh 5µM
COc1ccccc1Cn1c(CNS(=O)(=O)c2c(C)cc(C)cc2C)nc2cccnc21	none (no result: GLP1R ag, Gal4-VP16 FLuc, RORg inh)
COc1ccc(NC(=O)CN(c2ccc(C)cc2)S(=O)(=O)c2cccc3nonc23)cc1OC	none (no result: Gal4-VP16 FLuc, RORg inh)
CCOc1ccc(NC(=S)Nc2cccnc2)cc1	RORg inh inconclusive
CCc1nn(CC(=O)NCCCOC)c(=O)c2cc3ccccc3n12	none (no result: GLP1R ag, Gal4-VP16 FLuc, RORg inh)
CN(c1ccc(OCC(=O)N2CCCCC2)cc1)S(=O)(=O)c1cccs1	GLP1R inv ag inconclusive
COc1ccc(S[C@@H](CCN2CC[C@H](C)CCC2=O)c2ccccc2)cc1	GLP1R inv ag 10µM (no result: Gal4-VP16 FLuc, RORg inh)
COc1ccc(NS(=O)(=O)c2ccc3[nH]c4c(c3c2)CCCCCC4)cc1	GLP1R inv ag inconclusive (no result: GLP1R ag, Gal4-VP16 FLuc, RORg inh)
O=C(Nc1cccc(-c2cccc(Cl)c2)c1)C1CCN(Cc2ccc(CO)o2)CC1	GLP1R cytotox inconclusive, GLP1R inv ag 3.55µM
Oc1csc(Cc2nc(-c3ccc4ccccc4c3)cs2)n1	GLP1R inv ag inconclusive, RORg inh 11µM
Cc1ccc2oc(-c3cccc(NC(=O)c4ccc(N5CCC(C)CC5)c([N+](=O)[O-])c4)c3)nc2c1	none (no result: GLP1R ag, Gal4-VP16 FLuc, RORg inh)
CCCCC(O)(c1ccccc1)C(CN1CCOCC1)c1ccccc1 (stereo not drawn)	GLP1R inv ag 10µM
CCC(C)CC(C)CC(C)C(=O)/C=C(/O)C(C)CC(C)C/C=C/C(C)C(O)C(C)C(O)CC1CCC(C)(C)O1 (stereo not drawn)	Gal4-VP16 FLuc inconclusive (no result: GLP1R cytotox, GLP1R inv ag, GLP1R ag)
CC1CCCC(C)N1C(=O)CSc1nnnn1-c1cccc2c1CCCC2 (stereo not drawn)	GLP1R inv ag 7.9µM, Gal4-VP16 FLuc inconclusive
CCn1c(C)c(C)c2cc(C(=O)N3CCc4ccccc4C3)ccc21	GLP1R inv ag 8.91µM, Gal4-VP16 FLuc inconclusive, RORg inh inconclusive
O=C(O)c1cc(-c2ccccc2)nn1Cc1ccccc1	none (no result: Gal4-VP16 FLuc, RORg inh)
Cc1ccc(C(=O)NC(=S)N(C)C2CCCCC2)cc1Br	Gal4-VP16 FLuc 0.5µM, RORg inh 0.22µM (no result: GLP1R cytotox, GLP1R inv ag, GLP1R ag)
C=CCOC(=O)C1=C(C)NC(C)=C(C(=O)OCC=C)C1/C=C/c1ccccc1	GLP1R inv ag 5µM, RORg inh inconclusive
O=C(CSc1n[nH]c(-c2ccccc2Cl)n1)NCCc1ccccc1	none (no result: GLP1R ag, Gal4-VP16 FLuc, RORg inh)
Cc1ccc(Cl)cc1NC(=S)NCCCSC1CCCCC1	GLP1R cytotox inconclusive, GLP1R inv ag inconclusive, Gal4-VP16 FLuc inconclusive, RORg inh 2µM
CCOC(=O)c1ccc(NC(=S)N2CCN(CCN=CC3=C(O)CC(C)(C)CC3=O)CC2)cc1	Gal4-VP16 FLuc inconclusive, RORg inh 13µM
COc1ccc(S(=O)(=O)N2CCCCCC2)cc1N(C)S(=O)(=O)c1ccc(Cl)cc1	GLP1R inv ag 10µM
CC(=O)OCC(NC(=O)C(COCc1ccccc1)NC(=O)OC(C)(C)C)C1OC(n2ccc(=O)[nH]c2=O)C(OC(C)=O)C1OC(C)=O (stereo not drawn)	none (no result: GLP1R cytotox, GLP1R inv ag, GLP1R ag)
O=C(Nc1cc(Cl)ccc1O)c1cc(-c2ccc3c(c2)OCO3)on1	none (no result: GLP1R ag, Gal4-VP16 FLuc, RORg inh)
